Results taken from PubChem BioAssay AID743395 (Broad Institute, 2014).
The whole screen tested about 1,200 compounds, of which about 480 (40%) were called active. The set was probably picked from earlier hits. Only a sample is shown. Potency and affinity values are given separately. Values without a mark were called inactive. The rule behind the calls is not given here.

experiment: viability loss in human hepatoma cells – cell-based, CellTiter-Glo luminescence, cherry-pick, set 2, cytotoxicity control, dose response (AID 743395); conditions: HepG2 viability, CellTiter-Glo ATP luminescence, 72 h; series mostly up to 26 µM; activity change, negative = cytotoxicity: at the top concentration;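 note: 0% = neutral control wells and -100% = positive control wells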

SMILES | activity change, negative = cytotoxicity
Cc1cccc(OCC(=O)NNC(=O)c2ccc3nc[nH]c3c2)c1 | -11.2%
COc1ccc(C(=O)Nc2ccc(NC(=O)c3cccc(F)c3)cn2)cc1 | -8.34%
COc1ccc(C(=O)OCc2nc(N)nc(Nc3ccccc3C)n2)cc1OC | -13.4%
COc1ccc(NC(=O)c2ccc(OCC3CCCO3)cc2)cc1OC (centres undefined) | 0.664%
CC(OC(=O)c1ccc(Cl)nc1)C(=O)NC(C)(C)C (centres undefined) | -2.04%
NS(=O)(=O)c1cc(C2(O)NC(=O)c3ccccc32)ccc1Cl (centres undefined) | -3.58%
CCNC(=O)C[C@@H]1C=C[C@@H](NC(=O)NC2CCCCC2)[C@H](CO)O1 | -3.27%
O=C(CSC1=NCCN1)Nc1cccc([N+](=O)[O-])c1 | -21.5%
COc1ccc([C@@H]2[C@@H]3C(=O)N(C(C)(C)C)C(=O)[C@@H]3[C@]3(Cc4ccccc4)C(=O)N(c4ccc(C(F)(F)F)cc4)C(=O)N23)cc1 | -20.1%
CCc1ccccc1N(C)S(=O)(=O)c1ccc(-c2cc(C)no2)s1 | -15%
Cc1ccc(OCCC(=O)NNC(=O)c2ccc(Br)cc2)cc1 | -3.58%
O=C(NCCCN1CCOCC1)c1sc2cc(Cl)ccc2c1Cl | -1.96%
O=C(NCCCN1CCOCC1)c1cc(S(=O)(=O)N2CCOCC2)c(Cl)cc1Cl | -1.37%
CN(C)CCCN1c2ccccc2Sc2ccccc21 | -24.3%
COC(=O)C1CC23C=CCN4CCC5(c6ccccc6NC15C2C)C43 (centres undefined) | -14.9%
COc1ccccc1NC(=O)C(=O)NCC(c1ccco1)N1CCc2ccccc21 (centres undefined) | 6.66%
COc1ccc(C(=O)NCC(c2ccco2)N2CCc3ccccc32)cc1 (centres undefined) | -17.2%
CCCc1nc(SC2CCCC2)c2c(=O)n(C)c(=O)n(C)c2n1 | -17.4%
COc1ccc(NCC(=O)n2c(C)c(C)c3ccccc32)cc1 | -2.65%
COc1cc(OC)cc(C(=O)N2CC(=O)Nc3ccccc32)c1 | -14%

SMILES | activity change, negative = cytotoxicity
COc1ccc(/C=C2/CCCc3ccccc3C2=O)cc1 | -22.7%
COC(=O)c1cn(C(=O)c2ccc(C)cc2C)c2ccccc12 | -20.2%
O=C(NCc1cccnc1)c1cc(C2CCCCN2C(=O)CCCc2ccccc2)on1 (centres undefined) | -5.42%
COc1ccccc1/C=N/NC(=O)c1cc2c(OC)c(OC)ccc2[nH]1 | -8.24%
Cc1ccc(C)c(NC(=O)CCC(=O)N/N=C/c2cc([N+](=O)[O-])ccc2O)c1 | -10.3%
CCCOCCOC(=O)c1[nH]c2c(c1C)C(=O)CC(c1cc(OC)ccc1OC)C2 (centres undefined) | 1.47%
CN(CC(=O)Nc1ccc(Cl)c(C(F)(F)F)c1)C(=O)CCN1C(=O)C2CCCCC2C1=O (centres undefined) | -13.2%
CCOC(=O)c1nc(C)sc1-c1ccnn1S(=O)(=O)c1ccccc1C(F)(F)F | -0.592%
CC(=O)c1c(C)[nH]c(C(=O)OCC(=O)NCc2ccc(Cl)cc2)c1C | -21.3%
O=C1NCCc2c1[nH]c1ccc([N+](=O)[O-])cc21 | -20.4%
O=C(CCNC(=O)c1ccco1)Nc1nc(-c2ccccc2)cs1 | -11.4%
COc1cc(/C=C2\SC(=Nc3ccc(Cl)c(C(=O)O)c3)NC2=O)c(Br)c(Br)c1O | 4.23%
COc1ccc2c(c1)/C(=C/c1cc(OC)c(OC)c(OC)c1)C(=O)N2 | -24.9%
Cc1nn(C2CCS(=O)(=O)C2)c2nc(C3CC3)cc(C(=O)Nc3cccc(C#N)c3)c12 (centres undefined) | -19.7%
COc1ccc(C#Cc2ccc3c(c2)O[C@H](CN(C)C(=O)Nc2cccc(OC)c2)[C@H](C)CN([C@H](C)CO)S3(=O)=O)cc1 | -1.04% [at 23.5 µM]
COc1ccc(CNCC(=O)Nc2ccccc2-n2cccc2)cc1 | -13.8%
COc1ccc(NC(=O)C(=O)c2cn(CC(=O)N3CCCC3)c3ccccc23)cc1OC | -33.5%
CCCCNC(=O)c1onc(CSc2ccccc2C)c1C(=O)O | -8.72%
COc1cccc(C2=CC(c3ccccc3)n3nnnc3N2)c1 (centres undefined) | -18.3%
CCOc1cc(N2CCOCC2)c(OCC)cc1NC(=O)CN1C(=O)NC2(CCCCC2)C1=O | -3.62%

SMILES | activity change, negative = cytotoxicity
COCCCN=C1NN=C(c2cc(C)n(Cc3ccccc3Cl)c2C)CS1 | -14.4%
C[C@H]1CNC(=O)c2c(C(=O)Nc3ccc(CNC(=O)OC(C)(C)C)cc3)ncn21 | -3.46%
C[C@H]1CN([C@@H](C)CO)S(=O)(=O)c2ccc(C#Cc3cccc(F)c3)cc2O[C@H]1CN(C)C(=O)NC1CCCCC1 | -26.2%
C[C@@H]1CN([C@H](C)CO)S(=O)(=O)c2ccc(C#Cc3cccc(F)c3)cc2O[C@@H]1CN(C)C(=O)NC1CCCCC1 | -27.1%
C[C@H](CO)N1C[C@H](C)[C@@H](CN(C)C(=O)NC2CCCCC2)Oc2cc(C#Cc3ccc(F)cc3)ccc2S1(=O)=O | 15.3%
CC(=O)N(C)C[C@@H]1Oc2cc(C#Cc3ccc(F)cc3)ccc2S(=O)(=O)N([C@H](C)CO)C[C@@H]1C | -8.91%
C[C@H](CO)N1C[C@H](C)[C@H](CN(C)C(=O)NC2CCCC2)Oc2cc(C#Cc3ccc(F)cc3)ccc2S1(=O)=O | -13.8%
C[C@H](CO)N1C[C@H](C)[C@H](CN(C)C(=O)NC2CCCCC2)Oc2cc(C#Cc3ccc(F)cc3)ccc2S1(=O)=O | -7.21%
Cc1cccc2c(N=Nc3ccc(S(=O)(=O)Nc4ccc(Cl)cc4)cc3[N+](=O)[O-])c(O)[nH]c12 | 1.24%
Cc1ccc(-c2nc(CSCC(=O)Nc3cc(C)on3)c(C)o2)cc1 | -3.4%
COc1ccc(C#Cc2ccc3c(c2)O[C@@H](CN(C)C(=O)Nc2cccc(OC)c2)[C@H](C)CN([C@H](C)CO)S3(=O)=O)cc1 | -6.6%
CO[C@@H]1CN(C)C(=O)c2cc(NC(=O)Nc3c(C)noc3C)ccc2OC[C@@H](C)N(C)C[C@@H]1C | 4.2%
Cc1ccc(S(=O)(=O)NCc2ccccc2)cc1C(=O)N1CC(C)CC(C)C1 (centres undefined) | -7.82%
Cc1cccc(OCCNC(=O)c2ccc(Cl)c(S(=O)(=O)NCc3cccnc3)c2)c1 | -31.4%
N=c1sccn1CC(=O)Nc1ccc(S(N)(=O)=O)cc1 | -16.8%
COC(=O)C[C@@H]1CC[C@@H]2[C@H](COc3ccc(NC(=O)c4ccc(C(F)(F)F)cc4)cc3C(=O)N2C)O1 | -19.6%
NS(=O)(=O)c1ccc(CNc2ccc3ccccc3n2)cc1 | 1.62%
O=C(CN(Cc1ccccc1)S(=O)(=O)c1ccc(F)cc1)NCc1cccnc1 | -16.4%
COC(=O)c1ccsc1NC(=O)c1ccccc1 | -17.6%
